The subject of experiment [1] is Zika virus NS2B-NS3 protease. The experiment in a line: Primary screen GU AMC qHTS for Zika virus inhibitors (AID 1347154).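 Further: 0% = no-inhibitor control and -100% = no-enzyme control; nearly all actives have a fitted effect of over 70% in size.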 In a few lines: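 Unlinked Zika NS2B hydrophilic domain–NS3 protease complex at 25 nM in 10 mM Tris-HCl pH 8.0, 0.01% Tween 20, with an AMC peptide substrate. Fluorescence change (340/450 nm) over 15 min at room temperature, normalized to controls, fitted to 4-parameter Hill.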
For orientation: Quantitative high-throughput screening tests each substance at several concentrations.

Experiment [2] can be described thus: Counterscreen qHTS for small molecule stabilizers of the endoplasmic reticulum resident proteome: GLuc-NoTag assay (AID 1508627).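 Further: 0% = thapsigargin alone and -100% = DMSO vehicle control.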 In outline: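 SH-SY5Y cells stably expressing constitutively secreted GLuc without SERCaMP tag, exposed to compound for 19 hr, then to 100 nM thapsigargin for 4 hr at 37C. Medium luciferase was read by coelenterazine luminescence without lysis.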
In general terms: A counterscreen serves to expose hits that act by an unwanted route or on another target.

Experiment [3] is described as follows: Confirmatory qHTS for small molecule stabilizers of the endoplasmic reticulum resident proteome: Secreted ER Calcium Modulated Protein (SERCaMP) assay (AID 1508628). Further: nearly all actives have a fitted effect of over 40% in size. Further: potency means the concentration at half of the fitted maximal effect. In a few lines: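 SH-SY5Y cells stably expressing GLuc-SERCaMP, treated 16 h with compound (primary 1.53, 7.67, 38.3 uM; confirmation 11 concentrations, up to 76.6 uM), then 100 nM thapsigargin for 4 h. Secreted Gaussia luciferase in medium read by coelenterazine luminescence.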

Experiment [4] has as its target Glucocorticoid receptor (Homo sapiens) (UniProt P04150). The experiment in a line: GR-GFP Redistribution (AID 450;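 active means compounds whose dose series gives a full or clear partial fitted curve of increased nuclear translocation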; further: potency means the concentration at half of the fitted maximal effect). Conditions: U2OS GR-GFP nuclear translocation, laser cytometry, 2 h.
Experiment [5] has the same target. The experiment in a line: GR-EFC Redistribution (AID 451; calls by dose curve; further: potency means the concentration at half of the fitted maximal effect). As to conditions: CHO-K1 GR-EFC translocation, beta-gal luminescence, 2 h. In outline:
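CHO-K1 cells expressing nuclear EA and GR-ED fragments of b-gal; compounds titrated up to 46 uM final, 2 h at 37 C. GR nuclear translocation read as complemented b-gal luminescence after 1 h RT detection.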

Experiment [6] concerns the target Mitogen-activated protein kinase 10 (Mus musculus) (UniProt Q61831). The experiment in a line: JNK3 AlphaScreen Assay (AID 530; active means well fitted curve in either direction with a large enough effect, not every such curve was filed as active;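 further: kinase came from lysate of stimulated human HepG2 cells; signal reports phosphorylation of biotinylated GST-cJun 1-79 at Ser73 with 10 µM ATP; on the % scale 0 is the no-effect control and ±100 the full control effect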). In a few lines:
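Pre-activated (IL-1β/TNFα) JNK3 in HepG2 lysates phosphorylates biotin-GST-cJun(1-79), 10 uM ATP; anti-phospho-cJun(Ser73) AlphaScreen read at room temperature, pH 7.6 Tris buffer. Compounds pre-incubated 15 min as titrations.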
(In general: In Alpha technology, singlet oxygen from a donor bead excites a nearby acceptor bead.)

In experiment [7] the target is 3',5'-cyclic-AMP phosphodiesterase 4B (Homo sapiens) (UniProt Q07343). Description: qHTS Assay for Inhibitors of PDE-IV (AID 607; active means well fitted activation curve with a large enough effect in the main read-out, with a control signal flat, not every such curve was filed as active; further: % of control where 0% means no effect). In a few lines: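 HEK293 ACTOne cells with CNG channel (1000/well), endogenous PDE4; membrane potential dye, compounds up to 22.9 uM final. Fluorescence Ex 535/Em 590; RO 20-1724 (100 uM final) as reference.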
A short description of experiment [8]: qHTS Assay for Lipid Storage Modulators (AID 1519; calls by dose curve; on activity change, negative = inhibition: on the % scale 0 is the no-effect control and ±100 the full control effect). Conditions: Drosophila S3 cells, BODIPY lipid droplet/cell ratio, laser cytometry, cells loaded with oleic acid. In a few lines:
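Cells seeded at 5,000 per well were treated with compounds over a concentration series and loaded with oleic acid (400 uM, as added). Lipid droplet fluorescence (488 nm excitation, 500-530 nm channel) was read by laser-scanning cytometry and normalized to 20 uM Triacsin C.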

For experiment [9], the target named is DNA dC->dU-editing enzyme APOBEC-3G (Homo sapiens) (UniProt Q9HC16). The experiment in a line: qHTS for inhibitors of Vif-A3G interactions: Validation (AID 588379). Further: 0% is about no effect. In a few lines:
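HeLa cells stably expressing Vif and A3G-eYFP, 700 cells/well, incubated overnight at 37 deg C, then exposed to compound overnight at 37 deg C. Inhibition of Vif-mediated degradation read as increased yellow fluorescence (Ex 488/Em 500-530) by laser-scanning cytometry.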

Experiment [10] can be described thus: Primary qHTS for small molecule stabilizers of the endoplasmic reticulum resident proteome: Secreted ER Calcium Modulated Protein (SERCaMP) assay (AID 1508630). Further: on the % scale 0 is the no-effect control and ±100 the full control effect. In a few lines:
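GLuc-SERCaMP-expressing SH-SY5Y cells, pretreated 16 h with compound, are challenged with thapsigargin to empty ER calcium stores; after 4 h, coelenterazine is added directly to the medium and luminescence is imaged.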

A short description of experiment [11]: Cell Viability qHTS for small molecule stabilizers of the endoplasmic reticulum resident proteome (AID 1508629).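 Further: human SH-SY5Y neuroblastoma cells carrying the GLuc-SERCaMP reporter; compound exposure about 46 h in total before the viability read; on the % scale 0 is the no-effect control and ±100 the full control effect.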 As to conditions: cell viability counter-screen, 100 nM thapsigargin for final 4 h.

The source of these data is PubChem BioAssay (NCATS).

Inconclusive results are not listed. The source made the active and inactive calls. Unless noted, the call rests on the fitted dose curve; in most records, active means well fitted curve in the direction sought with a large enough effect; inconclusive means small, poorly fitted or top-dose-only effect, or another doubt; inactive means no such curve, though single readings can be large; an effect the other way counts as inactive or inconclusive.

Sequence of Glucocorticoid receptor (Homo sapiens) (P04150 whole entry, looked up): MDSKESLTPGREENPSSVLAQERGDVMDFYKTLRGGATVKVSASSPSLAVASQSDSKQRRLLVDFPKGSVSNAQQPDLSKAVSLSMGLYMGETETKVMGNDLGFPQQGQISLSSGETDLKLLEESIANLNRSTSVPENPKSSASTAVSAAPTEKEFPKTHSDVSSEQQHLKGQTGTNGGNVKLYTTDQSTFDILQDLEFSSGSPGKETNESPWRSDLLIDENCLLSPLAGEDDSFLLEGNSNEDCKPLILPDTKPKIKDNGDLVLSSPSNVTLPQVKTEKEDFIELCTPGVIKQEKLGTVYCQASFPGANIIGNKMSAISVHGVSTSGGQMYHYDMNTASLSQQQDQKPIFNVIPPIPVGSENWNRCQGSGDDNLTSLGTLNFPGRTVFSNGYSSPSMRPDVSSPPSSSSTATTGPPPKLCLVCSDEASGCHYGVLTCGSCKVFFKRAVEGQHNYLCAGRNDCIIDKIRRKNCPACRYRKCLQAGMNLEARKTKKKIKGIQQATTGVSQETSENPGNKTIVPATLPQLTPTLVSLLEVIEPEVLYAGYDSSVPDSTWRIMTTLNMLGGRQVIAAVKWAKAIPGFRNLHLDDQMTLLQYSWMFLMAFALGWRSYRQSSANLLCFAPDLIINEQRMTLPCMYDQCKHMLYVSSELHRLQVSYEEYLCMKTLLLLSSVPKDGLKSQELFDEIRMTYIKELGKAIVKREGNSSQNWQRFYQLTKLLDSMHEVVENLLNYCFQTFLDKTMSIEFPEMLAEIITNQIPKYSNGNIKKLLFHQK
Sequence of 3',5'-cyclic-AMP phosphodiesterase 4B (Homo sapiens) (Q07343 whole entry, looked up): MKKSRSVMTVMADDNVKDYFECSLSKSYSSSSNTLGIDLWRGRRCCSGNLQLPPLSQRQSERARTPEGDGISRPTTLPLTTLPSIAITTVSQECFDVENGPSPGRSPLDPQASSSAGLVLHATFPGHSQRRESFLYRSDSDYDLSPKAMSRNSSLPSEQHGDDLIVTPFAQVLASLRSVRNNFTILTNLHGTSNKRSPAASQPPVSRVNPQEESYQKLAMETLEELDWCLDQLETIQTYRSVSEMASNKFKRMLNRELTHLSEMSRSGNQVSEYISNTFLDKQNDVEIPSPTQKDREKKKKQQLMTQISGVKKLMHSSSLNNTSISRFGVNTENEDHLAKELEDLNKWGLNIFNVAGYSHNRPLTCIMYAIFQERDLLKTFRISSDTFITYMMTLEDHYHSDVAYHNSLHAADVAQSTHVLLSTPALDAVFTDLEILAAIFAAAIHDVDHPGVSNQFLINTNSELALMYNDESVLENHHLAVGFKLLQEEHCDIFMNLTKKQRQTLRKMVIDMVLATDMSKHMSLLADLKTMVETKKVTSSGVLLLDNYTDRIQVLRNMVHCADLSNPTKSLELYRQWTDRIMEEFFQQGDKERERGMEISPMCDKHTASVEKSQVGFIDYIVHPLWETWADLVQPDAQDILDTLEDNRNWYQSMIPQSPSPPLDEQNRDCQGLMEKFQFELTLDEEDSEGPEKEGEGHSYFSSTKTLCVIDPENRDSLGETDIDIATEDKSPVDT
Sequence of DNA dC->dU-editing enzyme APOBEC-3G (Homo sapiens) (Q9HC16 whole entry, looked up): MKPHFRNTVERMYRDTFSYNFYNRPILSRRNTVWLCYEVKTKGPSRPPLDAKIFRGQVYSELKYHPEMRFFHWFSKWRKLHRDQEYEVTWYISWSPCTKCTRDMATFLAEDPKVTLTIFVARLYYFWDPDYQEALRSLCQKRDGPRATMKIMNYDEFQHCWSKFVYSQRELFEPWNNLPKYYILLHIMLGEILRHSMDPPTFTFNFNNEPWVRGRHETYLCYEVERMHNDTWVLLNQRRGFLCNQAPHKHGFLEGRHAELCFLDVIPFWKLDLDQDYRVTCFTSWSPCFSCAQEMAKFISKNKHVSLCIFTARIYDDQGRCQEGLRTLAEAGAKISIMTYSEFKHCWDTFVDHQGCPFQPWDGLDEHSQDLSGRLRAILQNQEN

Turning to `CC(CN)CC(=O)O` (stereo not given), the Potency result in experiment [1] was “inactive”.
As for `CCCC[C@H]1C(=O)O[C@H](C)[C@H](NC(=O)c2cccc(NC=O)c2OC)C(=O)O[C@@H](C)[C@@H]1OC(=O)CC(C)C`, in experiment [1], the Potency entry was “inactive”.
In the case of `CCC(Sc1ccccc1)C(=O)OC1CC2CCC(C1)N2C` (stereo not given), the Potency result in experiment [1] and in [2] was “inactive” in each case. For the same compound, the Potency in [3] was 5.62 µM (active).
Regarding `NC(N)=NCCCCCCCCCCN=C(N)N`, the Potency in experiment [4] and in experiment [5] was > 46 µM (inactive) each time. In addition, the compound was called inactive in experiment [6]. Besides, the Potency entry in [7], in [9], in [1], in experiment [2], in experiment [3] and in experiment [10] was “inactive” each time. Also, in experiment [8] (at 57.5 µM (top of the series)), the activity change, negative = inhibition is -3.22% (inactive). Further, the max response in experiment [8] (measured here: cell count channel max response) is 7.9%; in experiment [8] (measured here: lipid channel max response), 7.14%.
As to `CC(C)=CCCN1CCC(NC(=O)C(O)(c2ccccc2)C2CCCC2)CC1` (stereo not given), the Potency entry in experiment [1] and in experiment [2] was “inactive” in each case. The max response in experiment [11] was 3.9% (inactive).
As for `CN1CC[C@@H]2CN3CCc4cccc(c43)[C@@H]2C1`, the Potency entry in experiment [1] and in experiment [2] was “inactive” in each case.
For the compound `OC12C3C4CC5C6C4C1C6C(C53)N2CCc1cccc(F)c1` (stereo not given), the Potency result in experiment [1] and in [2] was “inactive” throughout.
Consider `CCCCCCC(C)(C)c1cc(OC)c2c(c1)OC(C)(C)[C@@H]1CC=C(C)C[C@@H]21`, for which the Potency entry in experiment [1] was “inactive”.
